Consider five compounds from PubChem BioAssay (NCATS).

Results filed as inconclusive are left out. Activity calls are given as the source filed them. Unless noted, calls follow the shape of the dose curve; as a rule, active = well fitted curve in the direction sought with a large enough effect; inconclusive = small, poorly fitted or top-dose-only effect, or another doubt; inactive = no such curve, though single readings can be large; an effect the other way counts as inactive or inconclusive. Some results are limits rather than exact numbers.

Assay [1] addresses Lysosomal acid glucosylceramidase (Homo sapiens) (UniProt P04062). The assay is described as follows: Glucocerebrosidase-p2 (AID 348; in the data active = potency below about 10 µM; also: potency is read from the fitted curve at half-maximal effect). The following applies: purified GBA, blue fluorogenic substrate, 40 min. The method in brief: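 Compounds titrated from 0.6 nM upwards against 0.2 nM enzyme in pH 5.9 citric acid/KH2PO4, taurocholate, tween-20; blue fluorogenic substrate 80 uM, 40 min room temperature, stopped and read Ex 365/Em 440 for AC50.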

Assay [2] in a line: AP1 Signaling Pathway (AID 357; active = well fitted curve in either direction with a large enough effect, not every such curve was filed as active;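 also: ME-180 reporter cells stimulated with EGF at its EC50 level; % is scaled to controls: 0 for no effect and ±100 for the full control effect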). The conditions noted are these: ME-180 AP-1-bla reporter, EGF-induced, beta-lactamase ratio, 5 h; at 7.69 µM (top of the series) unless noted. The method in brief:
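Beta-lactamase reporter under AP-1 response element, ME-180 background. Stimulus: EC50 EGF. Compound exposure 5 h, 37 °C. Detection: CCF4, 2.5 h RT, 460/530 nm. Values: AC50 from titration.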

Assay [3] addresses Cytochrome P450 1A2 (Homo sapiens) (UniProt P05177). The assay is described as follows: p450-cyp1a2 (AID 410; calls by dose curve; also: potency is read from the fitted curve at half-maximal effect). The following applies: recombinant CYP1A2, luciferin-ME demethylation, luminescence; series mostly up to 57 µM. The method in brief:
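Inhibition was calculated relative to 57 uM furafylline (full inhibition). The reaction used human CYP1A2 at 20nM with Luciferin-ME at its Km, 100uM, driven by an NADPH-regenerating system for 60 min at room temperature.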

Assay [4] is described as follows: NFAT Signaling Pathway (AID 444; active = well fitted curve in either direction with a large enough effect, not every such curve was filed as active;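 also: carbachol stimulus at about its EC50 of 1 µM final; % is scaled to controls: 0 for no effect and ±100 for the full control effect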). The conditions noted are these: Jurkat NFAT-bla M1, carbachol, beta-lactamase ratio, 5 h. The method in brief:
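Jurkat cells carrying an NFAT-driven β-lactamase reporter and co-transfected muscarinic M1 receptor were treated with compound plus carbachol (1 uM final, an EC50 level) for 5 h at 37 °C. CCF4 loading followed for 1 h at RT; 460/530 nm ratio gave %activity.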

The nature of assay [5]: Stat Signaling Pathway (AID 446; active = well fitted curve in either direction with a large enough effect, not every such curve was filed as active;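 also: ME-180 cervical cancer cells given 40 pM IL-6 alongside compound; SIE-controlled beta-lactamase reporter measured as 460/530 nm FRET emission ratio; % is scaled to controls: 0 for no effect and ±100 for the full control effect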). The conditions noted are these: ME-180 (cervical carcinoma) SIE beta-lactamase reporter, IL-6 stimulated, 5 h; at 7.69 µM (top of the series) unless noted. In a few lines:
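ME-180 SIE-bla cells; overnight plating; cpd + IL-6 40 pM, 5 h, 37 C; LiveBLAzer 2.5 h RT; 460/530 nm emission ratio. Normalized to 300 pM IL-6 and 125 nM JAK inhibitor controls.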

Assay [6] addresses Glucocorticoid receptor (Homo sapiens) (UniProt P04150). The experiment in a line: GR-GFP Redistribution (AID 450;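 active = compounds whose dose series gives a full or clear partial fitted curve of increased nuclear translocation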; also: potency is read from the fitted curve at half-maximal effect). The conditions noted are these: U2OS GR-GFP nuclear translocation, laser cytometry, 2 h.
The target is the same in assay [7]. The assay is described as follows: GR-EFC Redistribution (AID 451; calls by dose curve; also: potency is read from the fitted curve at half-maximal effect). The following applies: CHO-K1 GR-EFC translocation, beta-gal luminescence, 2 h. The method in brief:
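CHO-K1 cells stably expressing nuclear-localized β-gal enzyme acceptor and GR fused C-terminally to the enzyme donor fragment; ligand-driven nuclear translocation restores β-gal by complementation. Compounds titrated up to 46 uM final, 2 h at 37 °C; luminescence read.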

Assay [8] has as its target Mitogen-activated protein kinase 10 (Mus musculus) (UniProt Q61831). The experiment in a line: JNK3 AlphaScreen Assay (AID 530; active = well fitted curve in either direction with a large enough effect, not every such curve was filed as active;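 also: kinase came from lysate of stimulated human HepG2 cells; signal reports phosphorylation of biotinylated GST-cJun 1-79 at Ser73 with 10 µM ATP; % is scaled to controls: 0 for no effect and ±100 for the full control effect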). The conditions noted are these: JNK3 lysate, c-Jun phosphorylation; series mostly up to 57.1 µM. The method in brief:
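JNK3 came from HepG2 lysates pre-activated with IL-1beta and TNF-alpha and phosphorylated biotinylated GST-cJun (1-79) at 10 uM ATP, pH 7.6, room temperature. Compounds were titrated. AlphaScreen signal used anti-phospho-cJun (Ser73) antibody.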
(Alpha assays give light when donor and acceptor beads are brought close together.)

For assay [9], the target named is 3',5'-cyclic-AMP phosphodiesterase 4B (Homo sapiens) (UniProt Q07343). The assay is described as follows: qHTS Assay for Inhibitors of PDE-IV (AID 607; active = well fitted activation curve with a large enough effect in the main read-out, with a control signal flat, not every such curve was filed as active; also: % of control where 0% means no effect). The conditions noted are these: HEK293 ACTOne CNG channel cells, membrane potential fluorescence; series mostly up to 22.9 µM. The method in brief: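 ACTOne HEK293 cells carry a modified cAMP-gated CNG channel and express endogenous PDE4; plated 1000 cells/well, compounds up to 22.9 uM final. Membrane-potential dye fluorescence (ex 535/em 590) was read; parental cells received 10 uM forskolin + 100 uM RO 20-1724.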
For orientation: In qHTS, concentration-response curves come from the screen itself.

Assay [10] is described as follows: qHTS Assay for Lipid Storage Modulators (AID 1519; calls by dose curve). The conditions noted are these: Drosophila S3 cells, BODIPY lipid droplet/cell ratio, laser cytometry, cells loaded with oleic acid. The method in brief: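 Cells seeded at 5,000 per well were treated with compounds over a concentration series and loaded with oleic acid (400 uM, as added). Lipid droplet fluorescence (488 nm excitation, 500-530 nm channel) was read by laser-scanning cytometry and normalized to 20 uM Triacsin C.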

Assay [11] has as its target Dual specificity protein kinase CLK4 (Homo sapiens) (UniProt Q9HAZ1). The experiment in a line: qHTS Assay for Inhibitors of CDC-like Kinase 4 (Kinase-Glo Assay) (AID 1770). Also: % is scaled to controls: 0 for no effect and ±100 for the full control effect; nearly all actives have a fitted effect of over 65% in size. The following applies: recombinant Clk4, Kinase-Glo ATP depletion luminescence; series mostly up to 66.7 µM. The method in brief:
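Luminescent ATP-depletion read-out (Kinase-Glo) after 4.5 h room-temperature reaction of Clk4 (25 nM final) with RS peptide (100 uM) and ATP (1 uM), pH 7.5 Tris buffer with MgCl2 and DTT.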

The target is the same in assay [12]. The assay is described as follows: qHTS Assay for Inhibitors of CDC-like Kinase 4 (ADP-Glo Assay) (AID 1771). Also: % is scaled to controls: 0 for no effect and ±100 for the full control effect; nearly all actives have a fitted effect of over 70% in size. The following applies: recombinant CLK4, ADP-Glo luminescence; series mostly up to 80 µM. In a few lines: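 Kinase reaction: Clk4 at 25 nM, RS repeat peptide substrate at 100 uM, ATP at 1 uM, 1 hr, room temperature. Product ADP detected as luciferase signal via ADP-Glo.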

The target is the same in assay [13]. The assay is described as follows: qHTS Assay for Inhibitors of CDC-like Kinase 4 (ADP-FP Assay) (AID 1795). Also: % is scaled to controls: 0 for no effect and ±100 for the full control effect; nearly all actives have a fitted effect of over 60% in size. The conditions noted are these: Transcreener ADP fluorescence polarization; series mostly up to 50 µM. In a few lines: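 Kinase activity was measured as ADP production using Transcreener orange tracer (4 nM) and ADP antibody (1 ug/mL) fluorescence polarization, with ADP calculated from a calibration curve. The 1 h reaction contained 6.25 nM Clk4, 1 uM ATP and 100 uM RS peptide at pH 7.5 with Mg2+.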

The target of assay [14] is Ubiquitin carboxyl-terminal hydrolase 1 (Homo sapiens) (UniProt O94782). The experiment in a line: Inhibitors of USP1/UAF1: Pilot qHTS (AID 504865).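 Also: rhodamine fluorescence freed from ubiquitin-rhodamine substrate followed over time; top concentration of the series differs between compounds; % is scaled to controls: 0 for no effect and ±100 for the full control effect; nearly all actives have a fitted effect of over 35% in size.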 The following applies: purified USP1/UAF1, Ub-rhodamine cleavage fluorescence; series mostly up to 54.9 µM. The method in brief:
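Deubiquitinase activity followed as kinetic rhodamine fluorescence release from 150 nM Ub-Rho. 1 nM USP1/UAF1 with compound, after 15 min room-temperature preincubation, in HEPES pH 7.8 buffer containing TCEP, EDTA, BSA and Tween-20.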

Assay [15] in a line: Primary qHTS for small molecule stabilizers of the endoplasmic reticulum resident proteome: Secreted ER Calcium Modulated Protein (SERCaMP) assay (AID 1508630). Also: % is scaled to controls: 0 for no effect and ±100 for the full control effect. The conditions noted are these: SH-SY5Y GLuc-SERCaMP (Gaussia luciferase released on ER calcium loss) secretion, thapsigargin, luminescence; series mostly up to 38.4 µM. The method in brief:
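GLuc-SERCaMP-expressing SH-SY5Y cells, pretreated 16 h with compound, are challenged with thapsigargin to empty ER calcium stores; after 4 h, coelenterazine is added directly to the medium and luminescence is imaged.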

Assay [16] concerns the target Rap guanine nucleotide exchange factor 3 (Homo sapiens) (UniProt O95398). The experiment in a line: Confirmatory qHTS for agonist of cAMP-regulated guanine nucleotide exchange factor 3 (EPAC1) (AID 1645881).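 Also: EPAC1 catalysed release of BODIPY-GDP from Rap1B seen as fluorescence loss; nearly all actives have a fitted effect of over 75% in size.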 The following applies: EPAC1 Rap1B BODIPY-GDP exchange fluorescence, 100% = cAMP control response; series mostly up to 154 µM.
The target of assay [17] is Rap guanine nucleotide exchange factor 4 (Homo sapiens) (UniProt Q8WZA2). The assay is described as follows: Confirmatory qHTS for antagonist of cAMP-regulated guanine nucleotide exchange factor 4 (EPAC2) (AID 1645885). Also: potency is read from the fitted curve at half-maximal effect; nearly all actives have a fitted effect of over 25% in size. The conditions noted are these: EPAC2 Rap1B-BODIPY-GDP exchange fluorescence, biochemical; series mostly up to 114 µM.
The mark [18] stands for this setting: at 7.69 µM (top of the series) unless noted.
Where [19] appears, read: measured here: cell count channel max response.
Where [20] appears, read: measured here: lipid channel max response.

Cytochrome P450 1A2 (Homo sapiens), sequence (P05177 whole entry, looked up): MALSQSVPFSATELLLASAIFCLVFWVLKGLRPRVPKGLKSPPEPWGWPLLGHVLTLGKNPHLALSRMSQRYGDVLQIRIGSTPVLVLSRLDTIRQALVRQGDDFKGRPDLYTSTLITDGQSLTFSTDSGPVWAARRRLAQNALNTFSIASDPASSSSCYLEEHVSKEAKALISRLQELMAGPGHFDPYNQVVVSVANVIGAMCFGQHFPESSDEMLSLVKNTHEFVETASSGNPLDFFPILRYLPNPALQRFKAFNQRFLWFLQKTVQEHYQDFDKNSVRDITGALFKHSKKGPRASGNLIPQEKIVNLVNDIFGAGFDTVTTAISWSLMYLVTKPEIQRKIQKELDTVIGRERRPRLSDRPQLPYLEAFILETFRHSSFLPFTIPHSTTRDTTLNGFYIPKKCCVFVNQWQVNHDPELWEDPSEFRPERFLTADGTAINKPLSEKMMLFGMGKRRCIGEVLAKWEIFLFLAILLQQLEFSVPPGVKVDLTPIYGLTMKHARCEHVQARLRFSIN
Ubiquitin carboxyl-terminal hydrolase 1 (Homo sapiens), sequence (O94782 whole entry, looked up): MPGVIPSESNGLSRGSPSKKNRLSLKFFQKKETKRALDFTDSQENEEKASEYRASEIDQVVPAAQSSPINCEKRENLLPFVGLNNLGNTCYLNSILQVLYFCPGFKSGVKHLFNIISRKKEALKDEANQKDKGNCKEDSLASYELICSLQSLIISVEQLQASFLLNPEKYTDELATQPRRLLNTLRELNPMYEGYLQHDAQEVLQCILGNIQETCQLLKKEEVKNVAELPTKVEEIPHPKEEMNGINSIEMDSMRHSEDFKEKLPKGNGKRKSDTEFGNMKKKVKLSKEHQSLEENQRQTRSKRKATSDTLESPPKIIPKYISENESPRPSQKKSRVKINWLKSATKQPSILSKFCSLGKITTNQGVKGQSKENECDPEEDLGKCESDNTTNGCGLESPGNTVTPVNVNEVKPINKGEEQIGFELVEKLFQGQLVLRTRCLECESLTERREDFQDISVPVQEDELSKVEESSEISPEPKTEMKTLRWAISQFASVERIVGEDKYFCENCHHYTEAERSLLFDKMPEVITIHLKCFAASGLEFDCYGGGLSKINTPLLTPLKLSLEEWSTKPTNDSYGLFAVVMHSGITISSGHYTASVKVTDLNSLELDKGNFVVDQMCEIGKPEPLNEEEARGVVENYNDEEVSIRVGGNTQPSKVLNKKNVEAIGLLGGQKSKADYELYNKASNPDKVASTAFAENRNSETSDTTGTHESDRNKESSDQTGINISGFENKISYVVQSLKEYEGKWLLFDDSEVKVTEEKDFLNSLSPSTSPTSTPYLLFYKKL
Glucocorticoid receptor (Homo sapiens), sequence (P04150 whole entry, looked up): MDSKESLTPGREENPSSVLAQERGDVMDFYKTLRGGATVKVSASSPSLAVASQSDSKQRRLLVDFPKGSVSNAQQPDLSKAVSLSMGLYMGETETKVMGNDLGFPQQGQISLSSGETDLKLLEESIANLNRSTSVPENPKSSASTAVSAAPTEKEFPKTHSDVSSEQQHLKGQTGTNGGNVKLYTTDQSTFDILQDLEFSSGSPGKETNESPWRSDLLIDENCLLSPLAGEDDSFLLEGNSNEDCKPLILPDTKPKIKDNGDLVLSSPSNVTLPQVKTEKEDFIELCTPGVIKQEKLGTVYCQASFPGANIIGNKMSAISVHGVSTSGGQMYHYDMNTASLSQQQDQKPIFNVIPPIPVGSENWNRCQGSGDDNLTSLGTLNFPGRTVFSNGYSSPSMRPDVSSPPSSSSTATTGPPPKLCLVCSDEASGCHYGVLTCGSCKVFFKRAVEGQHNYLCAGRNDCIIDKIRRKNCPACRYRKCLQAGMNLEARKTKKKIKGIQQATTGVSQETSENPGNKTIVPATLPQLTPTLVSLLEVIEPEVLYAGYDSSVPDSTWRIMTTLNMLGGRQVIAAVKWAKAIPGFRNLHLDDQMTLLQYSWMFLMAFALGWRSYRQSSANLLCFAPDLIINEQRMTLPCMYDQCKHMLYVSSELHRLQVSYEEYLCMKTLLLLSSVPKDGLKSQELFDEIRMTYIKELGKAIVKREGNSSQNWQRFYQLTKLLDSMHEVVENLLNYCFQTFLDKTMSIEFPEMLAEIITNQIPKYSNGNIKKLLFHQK
Dual specificity protein kinase CLK4 (Homo sapiens), sequence (Q9HAZ1 whole entry, looked up): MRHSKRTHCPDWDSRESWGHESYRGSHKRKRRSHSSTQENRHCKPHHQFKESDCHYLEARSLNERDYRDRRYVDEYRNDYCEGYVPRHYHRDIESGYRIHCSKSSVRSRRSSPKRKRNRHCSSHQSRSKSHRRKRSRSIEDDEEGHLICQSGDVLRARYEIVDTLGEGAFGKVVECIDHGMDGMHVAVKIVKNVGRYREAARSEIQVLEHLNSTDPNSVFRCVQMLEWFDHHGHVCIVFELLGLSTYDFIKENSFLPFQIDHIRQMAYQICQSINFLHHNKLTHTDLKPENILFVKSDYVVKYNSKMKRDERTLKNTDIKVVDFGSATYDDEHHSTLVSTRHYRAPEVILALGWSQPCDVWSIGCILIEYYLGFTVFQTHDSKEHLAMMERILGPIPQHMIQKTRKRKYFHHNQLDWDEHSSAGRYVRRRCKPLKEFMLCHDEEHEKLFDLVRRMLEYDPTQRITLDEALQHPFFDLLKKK
Lysosomal acid glucosylceramidase (Homo sapiens), sequence (P04062 whole entry, looked up): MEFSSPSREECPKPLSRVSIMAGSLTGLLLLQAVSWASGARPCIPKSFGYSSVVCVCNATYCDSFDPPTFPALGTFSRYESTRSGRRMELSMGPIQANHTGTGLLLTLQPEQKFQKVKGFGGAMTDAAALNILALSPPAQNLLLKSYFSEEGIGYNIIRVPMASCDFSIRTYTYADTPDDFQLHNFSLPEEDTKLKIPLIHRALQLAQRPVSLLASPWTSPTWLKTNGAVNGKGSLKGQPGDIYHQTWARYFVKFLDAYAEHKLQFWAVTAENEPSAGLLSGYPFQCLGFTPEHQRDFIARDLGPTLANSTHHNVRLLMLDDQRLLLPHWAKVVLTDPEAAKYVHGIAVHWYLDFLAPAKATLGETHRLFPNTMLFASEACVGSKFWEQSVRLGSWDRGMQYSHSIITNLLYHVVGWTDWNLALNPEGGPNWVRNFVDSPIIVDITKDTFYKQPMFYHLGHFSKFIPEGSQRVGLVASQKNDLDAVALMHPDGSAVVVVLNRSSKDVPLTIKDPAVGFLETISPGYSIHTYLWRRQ
3',5'-cyclic-AMP phosphodiesterase 4B (Homo sapiens), sequence (Q07343 whole entry, looked up): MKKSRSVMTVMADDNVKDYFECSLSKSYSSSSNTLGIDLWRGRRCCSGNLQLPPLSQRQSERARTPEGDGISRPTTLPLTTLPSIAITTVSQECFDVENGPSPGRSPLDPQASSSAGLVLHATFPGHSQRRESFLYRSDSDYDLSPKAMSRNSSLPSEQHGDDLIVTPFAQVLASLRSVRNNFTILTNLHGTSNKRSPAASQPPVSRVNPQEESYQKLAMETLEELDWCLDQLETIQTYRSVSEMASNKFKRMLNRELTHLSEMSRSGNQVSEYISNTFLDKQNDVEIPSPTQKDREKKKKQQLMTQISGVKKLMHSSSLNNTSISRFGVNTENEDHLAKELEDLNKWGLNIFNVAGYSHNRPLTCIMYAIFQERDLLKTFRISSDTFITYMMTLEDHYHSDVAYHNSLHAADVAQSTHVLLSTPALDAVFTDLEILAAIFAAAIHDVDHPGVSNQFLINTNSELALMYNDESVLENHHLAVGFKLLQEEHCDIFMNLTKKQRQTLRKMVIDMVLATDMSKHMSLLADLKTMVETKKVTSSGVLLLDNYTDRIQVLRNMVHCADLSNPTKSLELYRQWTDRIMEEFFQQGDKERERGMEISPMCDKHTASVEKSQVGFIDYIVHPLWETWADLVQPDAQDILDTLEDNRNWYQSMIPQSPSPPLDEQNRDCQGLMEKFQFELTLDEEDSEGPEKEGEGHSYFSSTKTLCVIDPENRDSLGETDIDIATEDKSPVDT
Rap guanine nucleotide exchange factor 4 (Homo sapiens), sequence (Q8WZA2 whole entry, looked up): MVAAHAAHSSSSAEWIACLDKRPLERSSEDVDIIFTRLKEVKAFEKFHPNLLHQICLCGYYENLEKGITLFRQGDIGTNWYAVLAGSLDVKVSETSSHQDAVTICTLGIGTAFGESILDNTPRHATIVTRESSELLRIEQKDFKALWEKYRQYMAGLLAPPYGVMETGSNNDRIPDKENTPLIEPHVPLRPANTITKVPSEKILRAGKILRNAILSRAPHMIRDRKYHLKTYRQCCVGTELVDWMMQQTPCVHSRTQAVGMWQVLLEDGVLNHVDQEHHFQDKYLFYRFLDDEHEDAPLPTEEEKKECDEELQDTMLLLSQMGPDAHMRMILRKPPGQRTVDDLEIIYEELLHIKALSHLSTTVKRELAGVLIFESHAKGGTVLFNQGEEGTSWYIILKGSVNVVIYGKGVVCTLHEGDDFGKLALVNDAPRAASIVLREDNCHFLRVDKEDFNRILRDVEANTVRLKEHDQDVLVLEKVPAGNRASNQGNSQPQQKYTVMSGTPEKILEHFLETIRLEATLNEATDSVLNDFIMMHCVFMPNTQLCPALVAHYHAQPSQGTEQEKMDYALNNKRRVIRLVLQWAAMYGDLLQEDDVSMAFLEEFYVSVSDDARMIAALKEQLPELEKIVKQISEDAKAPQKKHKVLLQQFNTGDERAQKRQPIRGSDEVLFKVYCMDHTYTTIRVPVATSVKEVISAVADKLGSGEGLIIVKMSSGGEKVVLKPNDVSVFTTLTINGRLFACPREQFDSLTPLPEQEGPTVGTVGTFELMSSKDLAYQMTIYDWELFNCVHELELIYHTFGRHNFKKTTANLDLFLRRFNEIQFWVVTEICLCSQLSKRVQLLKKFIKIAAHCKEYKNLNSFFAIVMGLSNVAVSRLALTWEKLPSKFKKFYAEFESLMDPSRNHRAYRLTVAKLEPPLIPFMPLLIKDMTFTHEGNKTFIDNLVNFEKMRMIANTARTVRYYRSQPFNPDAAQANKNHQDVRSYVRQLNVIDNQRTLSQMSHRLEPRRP

With `COc1cccc(Nc2ncc3nc(-c4ccc(F)cc4)c(=O)n(C)c3n2)c1`, the Potency in assay [1] was > 11.4 µM (inactive); in [3], 3.16 µM (active); in [6], > 9.22 µM (inactive); in assay [7], > 46 µM (inactive). Besides, the activity change, negative = inhibition in [2] was -6.29% (inactive); in [4] (setting [18]) it was -16.4% (inactive); in assay [10] (at 57.5 µM (top of the series)), 5.16% (inactive). In assay [5], the activity, negative = inhibition was -6.63% (inactive). The outcome in assay [8] was inactive. In addition, the Potency result in assay [9], in assay [11], in [12], in [13], in [14] and in [15] was “inactive” throughout. For the same compound, the max response in [10] (setting [19]) is 19%; in assay [10] (setting [20]) it was 25.1%.
Regarding `O=c1c(-c2cc(F)cc(F)c2)nc2cncnc2n1-c1ccccc1`, the Potency in assay [1] was > 11.4 µM (inactive); in assay [3] it was 12.6 µM (active); in assay [6] it was > 9.22 µM (inactive); in [7], > 46 µM (inactive). The activity change, negative = inhibition in assay [2] was -15.8% (inactive); in assay [4] (setting [18]), -2.26% (inactive); in assay [10] (at 57.5 µM (top of the series)), 6.93% (inactive). Also, the activity, negative = inhibition in assay [5] was -16.9% (inactive). The compound was classed as inactive in [8]. Further, the max response stood at 22.2% in assay [10] (setting [19]) and 28.7% in assay [10] (setting [20]). In addition, the Potency entry in assay [11], in [12], in assay [13], in [14] and in assay [15] was “inactive” throughout.
On to `Oc1ccc(/C=C\c2cc(O)cc(O)c2)cc1`, for which the activity change, negative = inhibition in assay [2] was -2.07% [at 17.2 µM] (inactive); in [4] (at 17.2 µM (top of the series)), -19.4% (inactive); in [4] (at 38 µM (top of the series)), -5.74% (inactive); in assay [10] (at 25.7 µM (top of the series)) it was 2.61% (inactive). Also, the activity, negative = inhibition in [5] is -21.4% [at 17.2 µM] (inactive). In addition, the result in assay [8] and in assay [16] was inactive. For the same compound, the Potency entry in assay [9], in assay [14] and in assay [15] was “inactive” each time. Moreover, the results for the max response in assay [10] (setting [19]) and in assay [10] (setting [20]) were -19.7% and -17.5%, respectively. Moreover, the Potency in assay [17] is 44.1 µM (active).
In the case of `FC(F)(F)c1ccccc1-c1cc(NCCN2CCOCC2)ncn1`, the Potency was > 11.4 µM (inactive) in assay [1], 12.6 µM (active) in [3], > 46 µM (inactive) in assay [6] and > 46 µM (inactive) in assay [7]. The activity change, negative = inhibition in assay [2] was 10.7% (inactive); in assay [4] (setting [18]), 27.7% (inactive); in [10] (at 57.5 µM (top of the series)), 5.67% (inactive). For the same compound, the activity, negative = inhibition in assay [5] was 14.2% (inactive). Also, in [8], the result was inactive. The max response in assay [10] (setting [19]) was 25.8%; in assay [10] (setting [20]), 30.8%. Further, the Potency entry in [11], in assay [12], in assay [13], in [14] and in assay [15] was “inactive” each time.
Take `Cn1cc(-c2nc3cnc(Oc4ccccc4)nc3n(C)c2=O)c2ccccc21`: the Potency in assay [1] is > 11.4 µM (inactive); in [3] it was 12.6 µM (active); in assay [6], > 9.22 µM (inactive); in [7] it was > 46 µM (inactive). For the same compound, the activity change, negative = inhibition in assay [2] is 0.766% (inactive); in [4] (setting [18]) it was -2.6% (inactive); in assay [10] (at 57.5 µM (top of the series)), -0.452% (inactive). Besides, the activity, negative = inhibition in assay [5] was 24.9% (inactive). Also, in assay [8], the result was inactive. Further, the max response in [10] (setting [19]) is 14.6%; in [10] (setting [20]) it was 18.4%. Besides, the Potency entry in assay [11], in assay [12], in assay [13], in assay [14] and in assay [15] was “inactive” each time.
